Rows were chosen to be rich in hits. Some 11% of all compounds tested hit in one or more screens of this group.
G9a block – qHTS Assay for Inhibitors of Histone Lysine Methyltransferase G9a; Histone-lysine N-methyltransferase EHMT2 (Homo sapiens), Q96KQ7; G9a H3K9 monomethylation, AlphaScreen, 2 h; Potency, µM (doses to about 102 µM), inactives show at the top dose activity, negative = inhibition, hits mostly inhibitors; 350,000 tested, 8.8% active; AID 504332, 2011; further: on the % scale 0 is the no-effect control and ±100 the full control effect; nearly all actives have a fitted effect of over 75% in size
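Methyltransferase reactions run at room temperature for 2 h (20 nM enzyme, 500 nM biotin-H3K9 peptide, 20 uM SAM) after a 15 min compound preincubation; product detected by AlphaScreen beads and anti-H3K9me1 antibody.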
L3MBTL1 inh – qHTS Assay for the Inhibitors of L3MBTL1. AlphaScreen L3MBTL1–H3K9me1 peptide binding. AID 485360, 2010. Lethal(3)malignant brain tumor-like protein 1 (Homo sapiens), Q9Y468. Potency, µM (titrated, usually from 57.1 µM), for the others: at the highest dose activity, negative = inhibition, actives largely listed as inhibitors. 230,000 tested, 0.66% active; further: on the % scale 0 is the no-effect control and ±100 the full control effect; nearly all actives have a fitted effect of over 60% in size
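L3MBTL1 (50 nM) pre-complexed 30 min with biotinylated H3(1-15)K9me1 peptide (75 nM), then compounds added for 30 min at room temperature; AlphaScreen streptavidin donor/nickel chelate acceptor beads (10 ug/mL final) read after 30 min dark incubation.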
BAZ2B inh – qHTS Assay for Inhibitors of BAZ2B | 360,000 tested, 4.4% active | AlphaScreen BAZ2B-H3K14Ac peptide displacement | Bromodomain adjacent to zinc finger domain protein 2B (Homo sapiens), Q9UIF8 | Potency, µM (highest dose often 114 µM), for inactives: at the top dose activity change, negative = inhibition, usual class: inhibitors | AID 504333, 2011; further: on the % scale 0 is the no-effect control and ±100 the full control effect; nearly all actives have a fitted effect of over 60% in size
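AlphaScreen luminescence quantifies BAZ2B engagement of H3K14Ac peptide; the protein and biotinylated peptide are both at 50 nM final, buffer PBS pH 7.4 with 0.01% Tween-20, all steps at room temperature.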
JMJD2A Tudor – qHTS Assay for Inhibitors of JMJD2A-Tudor Domain; AlphaScreen JMJD2A-Tudor / H3K4me3 peptide binding; Potency, µM (titrated, usually from 114 µM), inactives show top-dose activity change, negative = inhibition, usual class: inhibitors; 390,000 tested, 4.4% active; AID 504339, 2011; further: on the % scale 0 is the no-effect control and ±100 the full control effect; nearly all actives have a fitted effect of over 50% in size
HP1b binding inh – HTS for Inhibitors of HP1-beta Chromodomain Interactions with Methylated Histone Tails | Chromobox protein homolog 1 (Homo sapiens), P83916 | AlphaScreen HP1-beta / biotin-H3K9me3 peptide binding | Potency, µM (series often up to 114 µM), without a hit: at the top dose activity change, negative = inhibition, hits mostly inhibitors | 390,000 tested, 0.56% active | AID 540317, 2011; further: nearly all actives have a fitted effect of over 70% in size
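AlphaScreen: HP1-beta (50 nM) preformed 30 min with biotin-H3(1-18)K9me3 peptide (50 nM) in PBS pH 7.4, 0.01% Tween-20. Compound added for 30 min at RT, then streptavidin donor/nickel chelate acceptor beads (10 ug/mL) for 30 min.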
An asterisk follows results filed as active; ? = inconclusive; . = no result given; ! = not active in a repeat; [ ] = another dose, or the depositor's remark. The call rests on the fitted dose curve; in most records, active means well fitted inhibition curve with a large enough effect; inconclusive means small, poorly fitted or top-dose-only effect; inactive means no such curve, though single readings can be large or run the other way. Potency means the concentration at half of the fitted maximal effect.

SMILES | G9a block | L3MBTL1 inh | BAZ2B inh | JMJD2A Tudor | HP1b binding inh
COc1ccc(N(CC(=O)NCCc2ccccc2)S(=O)(=O)c2ccc(OC)c(OC)c2)cc1 | -7%[59 µM] | . | 4% | -18% | 20%
O=C(CN1CCCC1)Nc1ccc2c(c1)CCC2 | 25µM* | -3% | 50µM* | 3.2µM* | -4%
Cc1ccc(-c2nn(-c3ccccc3)cc2C=O)o1 | 40µM* | 6% | -12% | -35% | -7%
O=C(Nc1ccc(Nc2ccccc2)cc1)c1c(F)c(F)c(F)c(F)c1F | . | -9% | -11% | -25% | 3%
Cc1cc(S(=O)(=O)c2ccc([N+](=O)[O-])cn2)ccc1Br | . | . | . | -12% | 32%
N#C/C(=C\c1ccc(N2CCOCC2)c([N+](=O)[O-])c1)c1nc2ccccc2[nH]1 | 1%[59 µM] | 0% | 35µM* | ? | -32%
CCN1CCOC(=O)C1CC(=O)Nc1cc(Cl)ccc1OC (centres undefined) | 7.9µM* | . | -11% | -24% | 2%
O=c1c(C=Nc2cccc(C(F)(F)F)c2)c[nH]n1-c1cccc(Cl)n1 | 50µM* | 5% | ? | 40µM* | -5%
O=C(/C=C/c1ccc(-c2ccccc2[N+](=O)[O-])o1)c1ccc(F)cc1 | 35µM* | -29% | 22µM* | ? | ?
C=CCN1C(c2ccc(Br)cc2)=CS/C1=C(/C#N)c1nnc(N2CCOCC2)n1-c1ccccc1 | ? | -14% | ? | ? | ?
CCOc1cc(C2Nc3ccccc3C(=O)N2Cc2ccco2)ccc1OCc1ccccc1Cl (centres undefined) | . | . | . | -17%[57.1 µM] | 11%[57 µM]
N#CC1=C(N)Oc2c(ccc3ccccc23)C1c1ccsc1 (centres undefined) | 45µM* | -3% | -10% | -25% | 3%
O=C(NCCc1ccccc1Cl)c1cc2ccccn2n1 | 5%[59 µM] | . | -3% | -15% | 29%
Nc1ccc(O)c2c1C(=O)c1ccccc1C2=O | 7.1µM* | ? | 4µM* | 5.6µM* | ?
O=C(O)CC1S/C(=N/N=C/c2ccc(-c3ccc(Cl)c([N+](=O)[O-])c3)o2)NC1=O (centres undefined) | ? | . | -25% | -27% | 26%
COc1ccc(C2/C(=C(\O)c3ccc4c(c3)OCCO4)C(=O)C(=O)N2CCCn2ccnc2)cc1 (centres undefined) | ? | . | ? | -43% | -3%
CC(=O)c1cccc(-n2c(CCC(=O)O)ccc2-c2cccs2)c1 | ? | -9% | 50µM* | 56µM* | ?
CCOC(=O)c1sc(=S)sc1SCc1cccc(C(F)(F)F)c1 | 32µM* | . | -35% | -28% | -16%
COc1ccc(S(=O)(=O)N2CCN(c3ccccc3F)CC2)cc1-c1noc(C)n1 | 0.5µM* | . | 56µM* | -14% | 85%
Cc1ccc2nc(SCC(=O)c3ccc4c(c3)NC(=O)CO4)[nH]c2c1 | . | 4% | -3% | -4% | 20%
O=C(CSc1nnc(-c2ccccc2F)o1)N1CCc2ccccc21 | 1%[59 µM] | . | 1% | -4% | 24%
Cc1occc(=O)c1O | ? | 3% | ? | 25µM* | 23%
CN1CCN(CC(=O)N2c3ccccc3C(=O)Nc3cccnc32)CC1 | 30µM*! | 12% | 11% | . | .
Cc1ccccc1C(=O)NCC(c1cccnc1)N1CCc2ccccc21 (centres undefined) | 5%[59 µM] | . | 6% | -15% | 30%
COc1cccc(CSc2ccc(S(=O)(=O)N3CCOCC3)cc2C(=O)NCC2CCCO2)c1OC (centres undefined) | 40µM* | . | 10% | -7% | -8%
SMILES | G9a block | L3MBTL1 inh | BAZ2B inh | JMJD2A Tudor | HP1b binding inh
c1ccc(-c2nc(N3CCOCC3)c3ccccc3n2)nc1 | ? | . | ? | -33% | 42%
O=[N+]([O-])c1cc([N+](=O)[O-])c2nonc2c1Nc1ccc(O)cc1 | 11µM* | -15% | ? | 50µM* | ?
CCCN(CCC)CCCNC(=O)Cn1cnc2onc(-c3ccc(F)cc3)c2c1=O | -8%[59 µM] | . | 11%[57.1 µM] | -1% | 33%
O=C(C1=C(Nc2ccccc2)c2ccccc2S(=O)(=O)N1)c1ccccc1 | 25µM* | -27% | -6% | ? | ?
CCOc1ccc(NC(=S)NCCCN2CCN(c3ccc(OC)cc3)CC2)cc1 | 40µM* | . | 35µM* | ? | -5%
COC(=O)COc1cc(OCC(=O)OC)c2c(C)c(Cl)c(=O)oc2c1 | 10µM* | 7% | -12% | -9% | 20%
O=C(OCC(=O)N1CCN(C(=O)c2ccco2)CC1)c1ccccc1NCCO | 4%[0.501 µM] | -20% | ? | 32µM* | -2%
CC1CC(C)CN(CCCNC(=O)c2ccc(N3CCCC3=O)cc2)C1 (centres undefined) | 7.9µM* | . | 0% | -12% | 18%
C=C(CC[C@@H](C)[C@H]1CCC2[C@]1(C)CC[C@]13C[C@@]14CCC(OC(=O)/C=C/c1ccc(O)c(OC)c1)C(C)(C)[C@@H]4CC[C@@]23C)C(C)C (some centres undefined) | -42%[12.7 µM] | . | . | . | .
O=C(O)c1cccc(N2C(=O)/C(=C/c3ccc(SCc4ccc(Cl)cc4)o3)SC2=S)c1 | 20µM* | 3.5µM* | 32µM* | 45µM* | -16%
O=C(c1ccccc1)c1ccc(OCC(O)CNCc2ccc(Cl)cc2)cc1 (centres undefined) | ? | . | 56µM* | 20µM* | ?
COc1ccc2[nH]cc(CCNc3ncncc3-c3ccc(C(=O)N(C)C)cc3)c2c1 | -27%[0.501 µM] | . | . | . | .
COc1ccc(C2CC(c3ccccc3)=NN2C(=O)CCC(=O)O)cc1 (centres undefined) | . | 1% | -3% | -20% | 49%
O=C(Cc1ccccc1F)OCC(=O)N1CCN(C(=O)c2ccco2)CC1 | -20% | -5% | -12% | -8% | 12%
CCC(=O)Nc1sc2c(c1C#N)CCC2 | 17% | . | -14% | 89µM* | -1%
Oc1ccc(-c2nc3ccccc3nc2-c2ccccc2)cc1 | 15% | 1% | -6% | -21% | 54%
CC1(C)CC(=O)C2=C(C1)NC(Nc1nc3ccccc3o1)=NC2c1ccccc1 (centres undefined) | . | . | . | -2%[57.1 µM] | 20%[57 µM]
COc1cc(OC)c(C2CC(=O)N3CN(c4ccccc4C)CSC3=C2C#N)cc1OC (centres undefined) | ? | -16% | 56µM* | . | .
Cc1cc(S(=O)(=O)N(C)CCc2ccccc2)ccc1-n1cnnn1 | 4% | -9% | 0% | 6% | 26%
Cc1ccccc1C(=O)Nc1ccc2c(C#N)c3nc4ccccc4nc3n2c1 | 5µM* | ? | 50µM* | -32% | -10%

High-throughput results from PubChem.
